Source: PubChem BioAssay
Calls of active or inactive are those of the source.

How the values were obtained:
[1] = test system: Plasmodium falciparum Sir2 (PF13_0152, Sir2A); assay: Plasmodium falciparum Sir2A binding compounds – biochemical, small-molecule microarray, 635 nm fluorescence, primary screen (AID 1098); details: fluorescence 635 nm, higher = more signal;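 further: score merges spot fluorescence intensity with its signal-to-noise ratio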
[2] = probe aDKK1 binding to arrayed compounds – biochemical, biotinylated probe, 635/667 nm fluorescence, primary screen (AID 1099); details: small-molecule microarray, higher = more signal;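 further: score merges 667nm spot fluorescence with signal to noise across triplicate slides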
[3] = probe aCHRDL2 binding to arrayed compounds – biochemical, biotinylated probe, 635/667 nm fluorescence, primary screen (AID 1100); details: small-molecule microarray, higher = more signal
[4] = change in splice reporter luminescence, either direction, cell-based, HEK293, spliceosome inhibition project, primary screen (AID 1101); details: HEK293 splicing luciferase reporter, 24 h, higher = more signal, called active from +8 up or from −8 down;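 further: HEK293 cells carrying a splicing-competent luciferase reporter gene; test concentration not given here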
[5] = molecular target: Fibroblast growth factor 10 (Homo sapiens) (UniProt O15520); assay: compounds binding fibroblast growth factor 10 – biochemical, small-molecule microarray, 635 nm fluorescence, primary screen (AID 1102); details: FGF10 binding, fluorescence 635 nm, higher = more signal
[6] = test system: glycogen synthase kinase-3 (GSK3A per assay name; protocol says GSK3B); assay: compounds binding glycogen synthase kinase-3 – biochemical, small-molecule microarray, 635 nm fluorescence, GSK3A, primary screen (AID 1103); details: fluorescence 635 nm, higher = more signal; further: the record names both GSK3A and GSK3B
[7] = molecular target: Epidermal growth factor receptor (Homo sapiens) (UniProt P00533); assay: compounds binding epidermal growth factor receptor – biochemical, small-molecule microarray, 635 nm fluorescence, primary screen (AID 1104); details: EGFR binding, higher = more signal;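 further: score merges 667 nm emission intensity with spot signal to noise over triplicate slides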
[8] = molecular target: Follistatin-related protein 3 (Homo sapiens) (UniProt O95633); assay: compounds binding follistatin-related protein 3 – biochemical, small-molecule microarray, 635 nm fluorescence, primary screen (AID 1105); details: FSTL3 binding, higher = more signal;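 further: score merges emission near 667 nm and signal to noise per printed spot across three slides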
[9] = molecular target: Dickkopf-related protein 1 (Homo sapiens) (UniProt O94907); assay: small molecules binding DKK1 protein – biochemical, small-molecule microarray, 635 nm fluorescence scan, primary screen (AID 1106); details: higher = more signal;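 further: score merges emission near 667 nm with signal to noise over three replicate slides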
[10] = test system: Inhibin beta A chain (activin A); assay: small molecules binding activin A – biochemical, small-molecule microarray, 635 nm fluorescence scan, primary screen (AID 1107); details: INHBA, higher = more signal;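 further: mouse activin A protein probed at 4.33 µg/mL on printed slides; score merges bound-protein fluorescence near 667 nm with spot signal-to-noise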
[11] = test system: Human papillomavirus type 1a protein E7 (residues 44-93); assay: small molecules binding HPV E7 44-93 – biochemical, small-molecule microarray, residues 44-93, 635 nm fluorescence, primary screen (AID 1108); details: fluorescence 635 nm, higher = more signal;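 further: E7 fragment applied at 1 µg/mL in TBST for 1 h at 4 C; score combines spot fluorescence with its signal to noise ratio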
[12] = hepatitis C replication reporter changes, two-sided – Huh7 cells, luciferase reporter, HCV replication inhibitor project, primary screen (AID 1109); details: Huh7 HCV replicon luciferase reporter, 48 h; higher = more signal;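 further: huh7 hepatoma cells harbouring a luciferase neomycin HCV replicon reporter; luciferase luminescence as measure of HCV replicon replication; test concentration not given here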
[13] = molecular target: Left-right determination factor 2 (Homo sapiens) (UniProt O00292); assay: small molecules binding LEFTY2 protein – biochemical, small-molecule microarray, 635 nm fluorescence scan, primary screen (AID 1110); details: higher = more signal
[14] = molecular target: Calmodulin-1 (Homo sapiens) (UniProt P0DP23); assay: small molecules binding calmodulin-1 with EGTA – biochemical, small-molecule microarray, Cy5-labelled CALM1, profiling panel (AID 1111); details: Cy5-CALM1 binding fluorescence, higher = more signal;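 further: labelled calmodulin applied in Tris saline Tween buffer holding calcium plus EGTA and DTT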
[15] = molecular target: Calmodulin-1 (Homo sapiens) (UniProt P0DP23); assay: small molecules binding Ca-loaded calmodulin-1 – biochemical, small-molecule microarray, Cy5-labelled CALM1, plus calcium, artefact control for SMM control-protein annotation, profiling panel (AID 1112); details: Cy5-CALM1 binding fluorescence, higher = more signal;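 further: score merges spot fluorescence with signal to noise from triplicate slides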
[16] = probe aWnt5a binding to arrayed compounds – biochemical, biotinylated probe, 635/667 nm fluorescence, primary screen (AID 1113); details: small-molecule microarray, higher = more signal;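 further: score merges 667 nm fluorescence intensity with signal-to-noise per printed feature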
[17] = probe aShh binding to arrayed compounds – biochemical, biotinylated probe, 635/667 nm fluorescence, primary screen (AID 1114); details: small-molecule microarray, higher = more signal;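 further: probe is biotin-labelled aShh protein from a stem cell growth factor screen; measures binding of labelled protein to compounds printed on the slide; score merges feature fluorescence at 667 nm with signal-to-noise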
[18] = probe aNog binding to arrayed compounds – biochemical, biotinylated probe, 635/667 nm fluorescence, primary screen (AID 1115); details: small-molecule microarray, higher = more signal;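 further: probe is biotinylated aNog protein used at 0.15 µg/mL for 1 h at 4 C; z-score combines 667 nm fluorescence of each spot with its signal to noise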
[19] = molecular target: Torsin-1A-interacting protein 1 (Homo sapiens) (UniProt Q5JTV8); assay: compound microarray binding of lysate hLAP1 – cell lysate, small-molecule microarray, COS7 lysate, 635/667 nm fluorescence, primary screen (AID 1116); details: 635 nm fluorescence, higher = more signal
[20] = molecular target: Alpha-bungarotoxin (Bungarus multicinctus) (UniProt P60615); assay: compounds binding labelled alpha-BTX control protein – biochemical, small-molecule microarray, Alexa647 label, 635/667 nm fluorescence, artefact control for SMM control protein annotation, profiling panel (AID 1117); details: alpha-BTX-A647 binding fluorescence, higher = more signal
Alpha-bungarotoxin (Bungarus multicinctus), sequence (P60615 whole entry, looked up): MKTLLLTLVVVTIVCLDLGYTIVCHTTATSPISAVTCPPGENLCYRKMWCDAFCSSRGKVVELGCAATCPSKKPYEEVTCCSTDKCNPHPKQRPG

Torsin-1A-interacting protein 1 (Homo sapiens), sequence (Q5JTV8 whole entry, looked up): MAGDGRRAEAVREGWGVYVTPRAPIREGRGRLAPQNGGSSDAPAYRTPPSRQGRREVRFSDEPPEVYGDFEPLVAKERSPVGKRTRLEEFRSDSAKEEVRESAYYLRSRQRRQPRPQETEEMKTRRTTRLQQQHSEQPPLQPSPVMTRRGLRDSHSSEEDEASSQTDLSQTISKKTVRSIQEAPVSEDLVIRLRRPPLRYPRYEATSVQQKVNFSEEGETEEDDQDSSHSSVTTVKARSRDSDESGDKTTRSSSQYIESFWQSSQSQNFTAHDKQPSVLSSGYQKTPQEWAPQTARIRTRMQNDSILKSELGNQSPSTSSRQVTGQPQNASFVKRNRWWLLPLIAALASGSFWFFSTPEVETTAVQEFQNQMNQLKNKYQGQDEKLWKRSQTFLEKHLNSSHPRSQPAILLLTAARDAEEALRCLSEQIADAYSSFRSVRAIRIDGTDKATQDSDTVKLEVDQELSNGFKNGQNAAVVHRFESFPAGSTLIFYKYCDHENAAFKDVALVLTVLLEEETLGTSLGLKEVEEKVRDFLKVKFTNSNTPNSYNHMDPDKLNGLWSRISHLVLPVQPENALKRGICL
Dickkopf-related protein 1 (Homo sapiens), sequence (O94907 whole entry, looked up): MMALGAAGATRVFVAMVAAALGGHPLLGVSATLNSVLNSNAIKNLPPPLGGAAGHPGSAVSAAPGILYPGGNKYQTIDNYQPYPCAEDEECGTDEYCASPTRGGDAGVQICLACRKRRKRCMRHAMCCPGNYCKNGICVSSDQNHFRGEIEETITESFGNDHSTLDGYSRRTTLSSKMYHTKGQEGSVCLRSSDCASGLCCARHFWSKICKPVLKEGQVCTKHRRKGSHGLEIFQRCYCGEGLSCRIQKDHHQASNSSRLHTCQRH
Epidermal growth factor receptor (Homo sapiens), sequence (P00533 whole entry, looked up): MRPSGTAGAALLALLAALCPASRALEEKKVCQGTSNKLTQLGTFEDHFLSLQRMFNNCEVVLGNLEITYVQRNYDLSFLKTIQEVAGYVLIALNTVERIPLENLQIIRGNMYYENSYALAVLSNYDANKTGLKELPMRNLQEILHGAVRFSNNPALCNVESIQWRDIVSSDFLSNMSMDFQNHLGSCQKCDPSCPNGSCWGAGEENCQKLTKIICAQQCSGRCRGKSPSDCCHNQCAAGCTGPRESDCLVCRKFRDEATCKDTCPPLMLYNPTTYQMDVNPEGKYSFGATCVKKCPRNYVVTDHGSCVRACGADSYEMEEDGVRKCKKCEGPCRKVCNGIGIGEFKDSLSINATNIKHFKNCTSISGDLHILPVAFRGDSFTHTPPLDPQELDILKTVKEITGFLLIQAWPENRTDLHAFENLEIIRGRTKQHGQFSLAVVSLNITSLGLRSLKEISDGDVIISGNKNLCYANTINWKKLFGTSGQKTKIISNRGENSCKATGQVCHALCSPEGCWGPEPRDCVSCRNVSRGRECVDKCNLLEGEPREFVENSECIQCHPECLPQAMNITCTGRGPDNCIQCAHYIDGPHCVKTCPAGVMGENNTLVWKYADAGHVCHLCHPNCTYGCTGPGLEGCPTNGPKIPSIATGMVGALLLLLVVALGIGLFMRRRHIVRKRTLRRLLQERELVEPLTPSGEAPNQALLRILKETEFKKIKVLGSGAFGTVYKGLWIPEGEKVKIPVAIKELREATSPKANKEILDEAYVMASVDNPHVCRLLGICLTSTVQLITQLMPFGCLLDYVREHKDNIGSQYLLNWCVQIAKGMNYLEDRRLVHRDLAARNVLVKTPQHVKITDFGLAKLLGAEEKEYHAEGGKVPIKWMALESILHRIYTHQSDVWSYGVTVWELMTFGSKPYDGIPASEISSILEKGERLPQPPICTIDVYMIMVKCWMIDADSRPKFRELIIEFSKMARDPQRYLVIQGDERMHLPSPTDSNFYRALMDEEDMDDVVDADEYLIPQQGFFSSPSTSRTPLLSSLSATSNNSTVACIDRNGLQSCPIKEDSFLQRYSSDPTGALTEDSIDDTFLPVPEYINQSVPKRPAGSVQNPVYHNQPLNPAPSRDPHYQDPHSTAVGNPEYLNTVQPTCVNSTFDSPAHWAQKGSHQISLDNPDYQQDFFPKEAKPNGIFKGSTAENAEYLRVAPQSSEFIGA
Fibroblast growth factor 10 (Homo sapiens), sequence (O15520 whole entry, looked up): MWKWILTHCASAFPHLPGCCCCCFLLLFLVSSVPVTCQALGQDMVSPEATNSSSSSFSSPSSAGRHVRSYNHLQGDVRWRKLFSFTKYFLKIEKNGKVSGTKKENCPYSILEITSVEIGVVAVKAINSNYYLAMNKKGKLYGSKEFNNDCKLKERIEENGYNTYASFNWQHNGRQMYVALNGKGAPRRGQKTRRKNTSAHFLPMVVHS
Left-right determination factor 2 (Homo sapiens), sequence (O00292 whole entry, looked up): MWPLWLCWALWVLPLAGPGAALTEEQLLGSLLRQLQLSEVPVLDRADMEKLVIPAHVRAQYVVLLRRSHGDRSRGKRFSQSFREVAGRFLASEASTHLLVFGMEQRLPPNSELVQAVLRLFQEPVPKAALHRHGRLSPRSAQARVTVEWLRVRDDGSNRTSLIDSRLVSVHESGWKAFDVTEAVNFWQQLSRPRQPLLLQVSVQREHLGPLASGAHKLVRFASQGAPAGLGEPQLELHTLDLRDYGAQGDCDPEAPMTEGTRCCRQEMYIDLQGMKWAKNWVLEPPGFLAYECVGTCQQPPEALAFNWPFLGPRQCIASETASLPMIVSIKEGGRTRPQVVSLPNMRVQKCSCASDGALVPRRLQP
Follistatin-related protein 3 (Homo sapiens), sequence (O95633 whole entry, looked up): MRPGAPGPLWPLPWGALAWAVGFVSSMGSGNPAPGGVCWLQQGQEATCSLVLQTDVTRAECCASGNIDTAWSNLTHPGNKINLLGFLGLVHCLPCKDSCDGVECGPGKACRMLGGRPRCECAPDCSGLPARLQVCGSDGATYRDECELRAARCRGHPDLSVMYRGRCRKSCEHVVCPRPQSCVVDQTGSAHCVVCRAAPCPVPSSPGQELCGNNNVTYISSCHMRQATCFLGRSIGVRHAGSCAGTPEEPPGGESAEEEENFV

In the case of `COc1cc(NN2C(C(O)c3ccc(I)cc3)C=CC3C(=O)N(C)C(=O)C32)cc(OC)c1OC` (stereo not given), the composite z-score [1] is reported as 0.719, the composite z-score [2] is reported as 0.986 and the composite z-score [3] is reported as 1.02. For the same compound, the z-score [4] was 0.037 (inactive), the composite z-score [5] was -0.0431 and the composite z-score [6] was -0.217. It also gave a composite z-score [7] of -0.391, a composite z-score [8] of -0.602 and a composite z-score [9] of -1.18. The composite z-score [10] was 1.29, the composite z-score [11] was 0.539 and the z-score [12] was -1.32. The composite z-score [13] was -0.379, the composite z-score [14] was 0.143 and the composite z-score [15] was 0.476. The composite z-score [16] was 0.0077, the composite z-score [17] was 0.289 and the composite z-score [18] was -0.0247. For the same compound, the composite z-score [19] was 0.917 and the composite z-score [20] was -0.161.
For `CC(C)c1ccc(NN2C(C(O)c3cccs3)C=CC3C(=O)N(c4ccccc4)C(=O)C32)cc1` (stereo not given), the composite z-score [1] was 1.02, the composite z-score [2] was 0.0558 and the composite z-score [3] was 0.928. For the same compound, the z-score [4] was 0.356 (inactive), the composite z-score [5] was 0.461 and the composite z-score [6] was 1.31. For the same compound, the composite z-score [7] was 0.156, the composite z-score [8] was 1.21 and the composite z-score [9] was -0.054. The composite z-score [10] was 0.975, the composite z-score [11] was 1.4 and the z-score [12] was -0.531. It also gave a composite z-score [13] of -0.0393, a composite z-score [14] of 2.29 and a composite z-score [15] of 0.795. For the same compound, the composite z-score [16] was 0.0364, the composite z-score [17] was -0.304 and the composite z-score [18] was 0.113. For the same compound, the composite z-score [19] was 0.789 and the composite z-score [20] was 1.01.
Work on `C=C(COC)C(=O)CC[C@H](OC(=O)c1ccccc1-c1ccccc1C(=O)O)c1ccc(OCCO)cc1` yielded a composite z-score [1] of 1.53, a composite z-score [2] of -0.203 and a composite z-score [3] of 0.0518. The z-score [4] was 0.287 (inactive), the composite z-score [5] was 1.35 and the composite z-score [6] was 0.667. It also gave a composite z-score [7] of -0.237, a composite z-score [8] of 1.05 and a composite z-score [9] of 0.701. The composite z-score [10] was 1.1, the composite z-score [11] was 0.701 and the z-score [12] was -1.06. It also gave a composite z-score [13] of 0.419, a composite z-score [14] of 0.0421 and a composite z-score [15] of -0.774. It also gave a composite z-score [16] of -0.148, a composite z-score [17] of 0.351 and a composite z-score [18] of 0.229. For the same compound, the composite z-score [19] was 3.05 and the composite z-score [20] was 1.16.
Compound `N#Cc1ccc(NN2C(C(O)c3ccco3)C=CC3C(=O)N(c4ccccc4)C(=O)C32)cc1` (stereo not given) has a composite z-score [1] of 0.939, a composite z-score [2] of 0.565 and a composite z-score [3] of 0.843. For the same compound, the z-score [4] was 1.07 (inactive), the composite z-score [5] was 0.505 and the composite z-score [6] was -0.202. The composite z-score [7] was 0.0343, the composite z-score [8] was 0.0837 and the composite z-score [9] was 0.18. It also gave a composite z-score [10] of 0.921, a composite z-score [11] of -0.345 and a z-score [12] of -0.36. It also gave a composite z-score [13] of -0.0879, a composite z-score [14] of 0.144 and a composite z-score [15] of -0.539. For the same compound, the composite z-score [16] was 0.0012, the composite z-score [17] was -0.0035 and the composite z-score [18] was 0.531. For the same compound, the composite z-score [19] was -0.247 and the composite z-score [20] was 0.518.
`NC(=O)NCC#Cc1ccc2c(c1)[C@]1(C(=O)N2)[C@H](c2ccc(O)cc2)N2[C@H](c3ccccc3)[C@H](c3ccccc3)OC(=O)[C@H]2[C@@H]1C(=O)NC[C@H](O)c1ccccc1` gave a composite z-score [1] of -0.227, a composite z-score [2] of 0.004 and a composite z-score [3] of 0.725. For the same compound, the z-score [4] was -0.647 (inactive), the composite z-score [5] was -1.39 and the composite z-score [6] was -0.964. It also gave a composite z-score [7] of -1.2, a composite z-score [8] of -2.26 and a composite z-score [9] of -1.53. It also gave a composite z-score [10] of -1.82, a composite z-score [11] of -0.631 and a z-score [12] of 0.918. It also gave a composite z-score [13] of -1.67, a composite z-score [14] of -0.699 and a composite z-score [15] of 0.827. For the same compound, the composite z-score [16] was -0.219, the composite z-score [17] was -0.276 and the composite z-score [18] was 0.241. For the same compound, the composite z-score [19] was -0.243 and the composite z-score [20] was -2.
In the case of `COC(=O)[C@@]1(Cc2ccc(OC)cc2)[C@H]2c3cc(C(=O)N(C)C)n(Cc4cc(C)n(C)n4)c3C[C@H]2CN1C(=O)c1ccccc1`, the composite z-score [1] is reported as 1.07, the composite z-score [2] is reported as 0.383 and the composite z-score [3] is reported as 0.433. For the same compound, the z-score [4] was -1.03 (inactive), the composite z-score [5] was 1.43 and the composite z-score [6] was 0.902. It also gave a composite z-score [7] of -0.232, a composite z-score [8] of -0.0771 and a composite z-score [9] of -0.382. The composite z-score [10] was 0.79, the composite z-score [11] was 1.52 and the z-score [12] was -0.952. It also gave a composite z-score [13] of -0.198, a composite z-score [14] of 0.239 and a composite z-score [15] of 0.529. It also gave a composite z-score [16] of 0.596, a composite z-score [17] of 0.964 and a composite z-score [18] of 1.11. The composite z-score [19] was 1.2 and the composite z-score [20] was -0.329.
